Key:
Assay in all cases: log2 ratio of Biotin-Ahx-Ub-VS probe labelling (fragment/DMSO); higher = less target engagement (more negative = stronger competition), active = hit call of the paper (q ≤ 0.05, log2 ratio ≤ -1)
Settings in all cases: compound concentration: 200 uM; treatment time: 3 h
USP34 = USP34 (UniProt Q70CQ2)
Procedure, shortened: (§1)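 Labelled DUBs were enriched with NeutrAvidin, digested with LysC and trypsin, and run by diaPASEF LC-MS/MS. The labelling used Biotin-Ahx-Ub-VS at 0.5 µM final for 1 h on HEK293T lysate (495 µg per sample) previously treated in triplicate with fragment at 200 µM or vehicle for 3 h. Values are average log2 fragment/vehicle ratios by unpaired t-test on global-median-normalised Spectronaut quantities of proteins with ≥2 unique peptides.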

USP36 = target: T1, USP36 (UniProt Q9P275)
T1 sequence (whole entry): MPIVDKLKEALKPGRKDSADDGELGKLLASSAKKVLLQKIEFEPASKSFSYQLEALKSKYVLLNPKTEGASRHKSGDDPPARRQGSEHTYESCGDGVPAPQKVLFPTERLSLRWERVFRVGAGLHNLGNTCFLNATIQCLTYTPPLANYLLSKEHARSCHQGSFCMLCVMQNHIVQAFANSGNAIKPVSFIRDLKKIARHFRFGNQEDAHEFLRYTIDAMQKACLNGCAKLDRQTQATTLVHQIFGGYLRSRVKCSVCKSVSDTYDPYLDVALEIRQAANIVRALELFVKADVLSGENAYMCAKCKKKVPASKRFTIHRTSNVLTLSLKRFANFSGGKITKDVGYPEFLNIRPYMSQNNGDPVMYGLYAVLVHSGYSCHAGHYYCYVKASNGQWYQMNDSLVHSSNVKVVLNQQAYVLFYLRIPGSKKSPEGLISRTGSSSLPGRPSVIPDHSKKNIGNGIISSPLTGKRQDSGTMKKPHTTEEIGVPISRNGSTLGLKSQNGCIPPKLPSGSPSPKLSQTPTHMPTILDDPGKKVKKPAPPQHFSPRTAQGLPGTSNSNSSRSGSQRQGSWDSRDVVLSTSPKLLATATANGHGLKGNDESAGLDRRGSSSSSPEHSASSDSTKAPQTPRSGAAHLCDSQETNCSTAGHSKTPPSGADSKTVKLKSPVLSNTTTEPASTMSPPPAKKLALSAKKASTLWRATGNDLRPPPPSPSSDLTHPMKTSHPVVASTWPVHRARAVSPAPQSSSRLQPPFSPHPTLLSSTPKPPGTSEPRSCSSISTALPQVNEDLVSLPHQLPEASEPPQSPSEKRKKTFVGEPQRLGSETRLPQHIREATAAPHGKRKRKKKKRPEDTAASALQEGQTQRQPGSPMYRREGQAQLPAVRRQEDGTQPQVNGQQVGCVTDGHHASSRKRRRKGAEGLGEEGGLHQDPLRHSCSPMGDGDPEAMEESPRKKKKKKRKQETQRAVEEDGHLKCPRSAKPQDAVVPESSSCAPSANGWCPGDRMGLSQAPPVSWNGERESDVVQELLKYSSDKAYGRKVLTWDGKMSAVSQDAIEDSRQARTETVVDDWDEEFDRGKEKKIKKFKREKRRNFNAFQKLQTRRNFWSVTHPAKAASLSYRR
Procedure, shortened: as §1

USP38 = target: T2, USP38 (UniProt Q8NB14)
T2 sequence (whole entry): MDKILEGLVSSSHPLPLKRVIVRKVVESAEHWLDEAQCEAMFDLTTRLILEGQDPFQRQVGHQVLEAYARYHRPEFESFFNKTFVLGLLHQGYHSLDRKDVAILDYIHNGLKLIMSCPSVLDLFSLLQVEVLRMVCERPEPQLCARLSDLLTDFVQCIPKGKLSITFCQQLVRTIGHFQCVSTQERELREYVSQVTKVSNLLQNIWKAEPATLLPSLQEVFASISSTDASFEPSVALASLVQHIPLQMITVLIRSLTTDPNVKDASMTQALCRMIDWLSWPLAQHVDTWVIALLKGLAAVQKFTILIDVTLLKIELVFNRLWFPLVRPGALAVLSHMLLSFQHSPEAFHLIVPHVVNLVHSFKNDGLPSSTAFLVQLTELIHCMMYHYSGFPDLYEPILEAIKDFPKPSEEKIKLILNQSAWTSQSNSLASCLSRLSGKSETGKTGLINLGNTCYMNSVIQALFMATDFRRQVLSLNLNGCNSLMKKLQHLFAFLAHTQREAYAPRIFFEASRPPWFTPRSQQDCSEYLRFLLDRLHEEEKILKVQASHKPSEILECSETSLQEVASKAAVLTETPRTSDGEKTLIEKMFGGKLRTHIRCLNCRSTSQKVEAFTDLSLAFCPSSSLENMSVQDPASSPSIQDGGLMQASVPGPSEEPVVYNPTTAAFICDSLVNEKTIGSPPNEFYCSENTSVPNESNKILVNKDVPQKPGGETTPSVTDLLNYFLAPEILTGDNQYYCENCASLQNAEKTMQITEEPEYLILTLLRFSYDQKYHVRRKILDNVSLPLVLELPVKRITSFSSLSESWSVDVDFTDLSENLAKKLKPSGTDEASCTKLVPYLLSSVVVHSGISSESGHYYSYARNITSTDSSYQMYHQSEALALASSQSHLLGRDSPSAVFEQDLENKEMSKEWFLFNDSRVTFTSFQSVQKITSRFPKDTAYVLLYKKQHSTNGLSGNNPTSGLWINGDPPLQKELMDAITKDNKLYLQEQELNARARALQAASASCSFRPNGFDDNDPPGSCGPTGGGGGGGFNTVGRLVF
Procedure, shortened: as §1

USP39 = target: T3, USP39 (UniProt Q53GS9)
T3 sequence (whole entry): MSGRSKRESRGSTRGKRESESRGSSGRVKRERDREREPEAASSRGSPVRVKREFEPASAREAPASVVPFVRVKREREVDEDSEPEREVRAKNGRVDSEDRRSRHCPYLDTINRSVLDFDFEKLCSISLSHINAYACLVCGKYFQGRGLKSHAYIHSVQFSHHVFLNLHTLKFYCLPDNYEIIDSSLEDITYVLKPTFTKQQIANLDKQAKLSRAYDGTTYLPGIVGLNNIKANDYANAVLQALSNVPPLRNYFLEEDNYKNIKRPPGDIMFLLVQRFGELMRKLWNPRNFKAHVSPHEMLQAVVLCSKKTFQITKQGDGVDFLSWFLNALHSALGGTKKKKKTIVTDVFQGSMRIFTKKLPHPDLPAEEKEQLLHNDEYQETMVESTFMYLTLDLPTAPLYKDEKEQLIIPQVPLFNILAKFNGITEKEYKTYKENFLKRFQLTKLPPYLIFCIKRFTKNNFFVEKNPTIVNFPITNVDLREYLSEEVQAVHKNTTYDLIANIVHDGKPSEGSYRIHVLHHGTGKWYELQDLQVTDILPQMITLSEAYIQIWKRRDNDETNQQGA
Procedure, shortened: as §1

USP4 = target: T4, USP4 (UniProt Q13107)
T4 sequence (whole entry): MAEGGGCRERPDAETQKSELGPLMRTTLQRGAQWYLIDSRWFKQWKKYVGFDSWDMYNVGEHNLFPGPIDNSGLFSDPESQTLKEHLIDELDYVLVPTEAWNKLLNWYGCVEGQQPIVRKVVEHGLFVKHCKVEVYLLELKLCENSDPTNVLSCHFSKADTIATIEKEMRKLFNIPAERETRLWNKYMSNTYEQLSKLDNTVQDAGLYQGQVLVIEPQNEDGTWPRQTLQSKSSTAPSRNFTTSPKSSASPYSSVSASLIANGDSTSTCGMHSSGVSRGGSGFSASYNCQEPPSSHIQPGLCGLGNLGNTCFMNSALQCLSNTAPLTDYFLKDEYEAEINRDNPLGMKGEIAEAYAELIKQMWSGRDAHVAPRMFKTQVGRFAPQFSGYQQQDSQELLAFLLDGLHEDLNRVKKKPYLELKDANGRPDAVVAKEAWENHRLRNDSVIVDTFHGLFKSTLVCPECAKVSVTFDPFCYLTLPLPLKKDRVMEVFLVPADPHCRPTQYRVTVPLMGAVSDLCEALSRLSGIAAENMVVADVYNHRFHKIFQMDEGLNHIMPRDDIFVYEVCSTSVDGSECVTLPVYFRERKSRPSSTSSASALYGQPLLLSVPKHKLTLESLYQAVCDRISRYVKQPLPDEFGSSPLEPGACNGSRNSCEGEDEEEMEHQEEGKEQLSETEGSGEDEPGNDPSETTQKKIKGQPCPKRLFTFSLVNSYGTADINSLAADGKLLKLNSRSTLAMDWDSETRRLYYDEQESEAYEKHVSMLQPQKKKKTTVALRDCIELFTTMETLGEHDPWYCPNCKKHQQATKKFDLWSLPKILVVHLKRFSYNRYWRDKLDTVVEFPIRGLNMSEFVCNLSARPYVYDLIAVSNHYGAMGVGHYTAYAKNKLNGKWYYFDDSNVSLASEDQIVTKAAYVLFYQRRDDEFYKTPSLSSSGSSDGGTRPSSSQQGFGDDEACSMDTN
Procedure, shortened: as §1

Measured: log2 ratio of Biotin-Ahx-Ub-VS probe labelling

USP34, sequence (Q70CQ2 whole entry, the tested form may be a part): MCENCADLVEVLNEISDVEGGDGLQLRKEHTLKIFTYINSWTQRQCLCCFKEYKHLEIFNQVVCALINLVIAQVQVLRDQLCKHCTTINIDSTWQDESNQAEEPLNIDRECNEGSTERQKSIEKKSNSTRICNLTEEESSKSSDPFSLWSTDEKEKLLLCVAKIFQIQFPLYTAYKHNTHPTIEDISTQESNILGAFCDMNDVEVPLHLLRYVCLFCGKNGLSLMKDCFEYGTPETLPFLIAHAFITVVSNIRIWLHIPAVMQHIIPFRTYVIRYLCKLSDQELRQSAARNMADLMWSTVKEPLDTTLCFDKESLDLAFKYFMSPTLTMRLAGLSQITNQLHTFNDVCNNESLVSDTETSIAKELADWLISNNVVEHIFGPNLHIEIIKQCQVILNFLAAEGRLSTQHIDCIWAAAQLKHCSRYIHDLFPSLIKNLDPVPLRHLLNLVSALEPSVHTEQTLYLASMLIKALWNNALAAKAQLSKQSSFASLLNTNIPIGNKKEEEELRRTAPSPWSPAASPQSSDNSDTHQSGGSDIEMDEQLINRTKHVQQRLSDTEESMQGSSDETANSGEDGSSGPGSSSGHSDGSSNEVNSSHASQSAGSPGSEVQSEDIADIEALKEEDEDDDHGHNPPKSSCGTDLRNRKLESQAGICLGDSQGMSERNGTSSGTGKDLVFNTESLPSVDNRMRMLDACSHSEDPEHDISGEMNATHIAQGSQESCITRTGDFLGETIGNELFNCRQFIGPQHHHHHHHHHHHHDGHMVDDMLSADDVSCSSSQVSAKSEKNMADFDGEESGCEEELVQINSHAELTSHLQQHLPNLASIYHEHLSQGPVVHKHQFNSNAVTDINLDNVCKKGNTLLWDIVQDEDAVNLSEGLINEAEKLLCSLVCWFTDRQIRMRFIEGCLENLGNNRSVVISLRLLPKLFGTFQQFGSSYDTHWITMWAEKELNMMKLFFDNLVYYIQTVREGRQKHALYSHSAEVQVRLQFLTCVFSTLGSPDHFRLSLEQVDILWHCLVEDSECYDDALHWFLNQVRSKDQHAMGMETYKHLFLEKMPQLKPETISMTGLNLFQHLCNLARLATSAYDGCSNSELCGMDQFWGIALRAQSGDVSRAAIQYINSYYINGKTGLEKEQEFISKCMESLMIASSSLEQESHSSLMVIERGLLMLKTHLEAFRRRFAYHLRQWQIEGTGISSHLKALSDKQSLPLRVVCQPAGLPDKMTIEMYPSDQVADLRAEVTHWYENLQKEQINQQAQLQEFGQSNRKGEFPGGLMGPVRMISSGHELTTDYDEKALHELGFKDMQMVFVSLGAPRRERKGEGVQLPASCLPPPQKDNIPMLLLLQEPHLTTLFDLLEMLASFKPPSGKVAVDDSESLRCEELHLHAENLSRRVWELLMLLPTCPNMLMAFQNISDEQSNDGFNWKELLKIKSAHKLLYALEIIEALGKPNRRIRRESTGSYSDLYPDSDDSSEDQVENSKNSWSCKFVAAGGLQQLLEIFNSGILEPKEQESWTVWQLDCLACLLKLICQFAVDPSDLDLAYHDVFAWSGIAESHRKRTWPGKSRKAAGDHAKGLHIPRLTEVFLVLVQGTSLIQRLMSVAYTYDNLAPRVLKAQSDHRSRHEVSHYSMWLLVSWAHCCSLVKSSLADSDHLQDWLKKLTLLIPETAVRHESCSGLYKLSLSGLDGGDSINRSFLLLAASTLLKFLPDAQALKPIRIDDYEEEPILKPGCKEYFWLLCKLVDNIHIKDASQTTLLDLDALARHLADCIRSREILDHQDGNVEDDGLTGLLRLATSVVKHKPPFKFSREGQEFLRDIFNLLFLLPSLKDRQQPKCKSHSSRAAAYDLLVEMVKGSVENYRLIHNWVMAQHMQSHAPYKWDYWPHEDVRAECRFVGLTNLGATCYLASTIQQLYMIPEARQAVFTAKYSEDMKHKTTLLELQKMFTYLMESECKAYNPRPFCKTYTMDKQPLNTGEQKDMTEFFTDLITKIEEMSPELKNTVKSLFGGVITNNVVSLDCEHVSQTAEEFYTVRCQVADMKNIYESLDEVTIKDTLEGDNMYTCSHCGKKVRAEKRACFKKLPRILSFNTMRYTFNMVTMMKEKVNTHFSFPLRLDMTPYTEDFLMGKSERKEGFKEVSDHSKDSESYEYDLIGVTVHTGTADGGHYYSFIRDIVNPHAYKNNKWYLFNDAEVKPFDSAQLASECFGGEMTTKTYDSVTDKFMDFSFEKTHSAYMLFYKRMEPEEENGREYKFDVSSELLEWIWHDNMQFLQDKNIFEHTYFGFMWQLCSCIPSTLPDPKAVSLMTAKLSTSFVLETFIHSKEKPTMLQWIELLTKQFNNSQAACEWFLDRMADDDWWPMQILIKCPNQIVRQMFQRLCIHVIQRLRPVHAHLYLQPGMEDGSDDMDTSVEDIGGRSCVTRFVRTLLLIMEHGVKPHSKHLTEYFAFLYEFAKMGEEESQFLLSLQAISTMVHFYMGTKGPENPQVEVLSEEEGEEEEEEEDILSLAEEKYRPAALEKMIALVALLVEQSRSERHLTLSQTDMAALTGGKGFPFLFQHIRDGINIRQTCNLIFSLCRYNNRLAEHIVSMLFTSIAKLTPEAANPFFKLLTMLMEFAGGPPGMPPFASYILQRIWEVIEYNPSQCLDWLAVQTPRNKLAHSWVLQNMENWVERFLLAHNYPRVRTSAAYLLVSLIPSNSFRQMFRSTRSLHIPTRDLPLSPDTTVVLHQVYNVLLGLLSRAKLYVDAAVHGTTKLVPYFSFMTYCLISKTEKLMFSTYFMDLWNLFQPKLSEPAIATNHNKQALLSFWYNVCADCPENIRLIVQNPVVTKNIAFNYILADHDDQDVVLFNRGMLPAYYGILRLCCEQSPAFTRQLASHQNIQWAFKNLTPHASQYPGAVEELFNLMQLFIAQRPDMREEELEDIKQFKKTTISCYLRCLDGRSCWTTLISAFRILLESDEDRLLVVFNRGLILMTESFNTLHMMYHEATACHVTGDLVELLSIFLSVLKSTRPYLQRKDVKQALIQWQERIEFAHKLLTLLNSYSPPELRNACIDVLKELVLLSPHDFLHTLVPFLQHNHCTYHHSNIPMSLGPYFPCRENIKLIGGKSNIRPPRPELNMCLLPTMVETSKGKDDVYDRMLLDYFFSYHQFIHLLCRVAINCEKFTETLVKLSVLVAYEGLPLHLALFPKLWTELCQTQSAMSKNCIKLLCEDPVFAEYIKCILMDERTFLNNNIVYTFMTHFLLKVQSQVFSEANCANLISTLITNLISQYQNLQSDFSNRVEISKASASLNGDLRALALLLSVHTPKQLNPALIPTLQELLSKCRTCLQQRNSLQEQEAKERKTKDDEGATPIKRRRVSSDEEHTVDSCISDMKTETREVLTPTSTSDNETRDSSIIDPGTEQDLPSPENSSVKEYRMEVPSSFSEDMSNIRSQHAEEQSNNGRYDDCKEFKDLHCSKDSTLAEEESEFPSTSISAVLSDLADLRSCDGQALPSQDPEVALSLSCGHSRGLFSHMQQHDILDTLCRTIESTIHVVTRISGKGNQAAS

CCc1c[nH]c(CNC(=O)CCl)n1.Cl
inactive: USP34 -0.213 | USP36 -0.245 | USP38 -0.15 | USP39 0.178 | USP4 -0.159
